Screening data from PubChem BioAssay.
Pf Dd2 inh: inhibitors of Plasmodium falciparum Dd2 growth | P. falciparum Dd2 growth, SYBR Green, 72 h | Potency, µM (highest dose often 28.9 µM), usual class: inhibitors | 4.3% of 120,000 active; active = well fitted inhibition curve with a large enough effect; also: nearly all actives have a fitted effect of over 65% in size
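Infected erythrocytes (Dd2, 0.3% parasitemia, 2.5% hematocrit final) are added to compound in RPMI-1640/Albumax II medium, grown 72 h at 37C in low oxygen, then lysed with saponin/Triton-X containing SYBR Green and read by fluorescence.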
Each line names hits and unclear results; the compound was inactive in the other large screens. The full list was thinned out, with hits kept by preference.

O=C(N[C@@H]1COCC[C@@H]1OCC1CC1)c1conc1-c1ccccc1	none
CCC1Oc2ccc(NC(=O)Cc3ccc(F)cc3)cc2CN(Cc2cccc(OC)c2)C1=O (stereo not drawn)	Pf Dd2 inh 4µM
O=C(NCc1cnc2c(c1)CCC2)C1NCCc2[nH]cnc21 (stereo not drawn)	none
CCc1ccc2oc(-c3cccc(NC(=O)c4ccc(-c5cccc([N+](=O)[O-])c5)o4)c3)nc2c1	Pf Dd2 inh 2µM
Cc1cc(Cl)ccc1OCC(=O)N1CCC(c2n[nH]c(=O)n2-c2ccccc2)CC1	none
O=C(CN1CCCn2nc(CO)cc2C1)NCCc1ccccc1	none
CCN(C1CCOCC1)C1CN(C(=O)c2cnn(C)c2)C1	none
COC1C(=O)N(c2cccc(F)c2)C12CCN(C(=O)c1cccc(C#N)c1)CC2 (stereo not drawn)	none
COCCC1(NC(=O)C2CC2)CCN(C(=O)c2ccccn2)CC1	none
COCC(=O)N1c2ccccc2CC1c1noc(C(C)C)n1 (stereo not drawn)	none
Cc1ccc(C)c(NC(=O)C2CCN(c3ncnc4c3nc3n4CCCCC3)CC2)c1	none
Cc1ccc2c(c1)SCC(=O)N2CC(=O)N(C)Cc1ccoc1	none
COC(=O)c1ccccc1NC(=O)C1CCCN(c2ncnc3onc(C)c23)C1 (stereo not drawn)	none
CCS(=O)(=O)c1ccccc1C(=O)N(Cc1cccnc1)c1nc2cc(C)c(C)cc2s1	none
N#Cc1ccc(C(=O)N2CCCCCCNC(=O)[C@@H]3C[C@@H](c4nc(-c5cnccn5)no4)C[C@@H]32)cc1	none
CSc1cccc(NC(=O)Nc2ccc(-c3nnc4n3CCCC4)cc2)c1	none
CN(C)c1ccc(CN2C[C@H](O)C[C@H]2c2nc(-c3cccnc3)no2)cc1	none
COc1ccc(CNC(=O)C2CCN(S(=O)(=O)c3cccc(-c4noc(C)n4)c3)CC2)cc1	none
CC1(C(=O)N2CCCC(CCc3ccc(F)c(F)c3)C2)CC1 (stereo not drawn)	none
CNC(=O)CCC[C@@H]1[C@H]2CCCN3CCC[C@@H](CN1C(=O)NCc1ccc(C)cc1)[C@@H]23	none
C[C@]1(CO)C2CC[C@@H](O)[C@@H](CC(=O)N3CCC[C@H]3CO)[C@]2(C)CC[C@H]1OC(=O)Nc1ccc(Cl)c(Cl)c1 (stereo partly drawn)	none
O=C(CC(c1ccccc1)c1ccccc1Cl)NCc1cc2n(n1)CCNC2 (stereo not drawn)	none
CCN1CCC(N(Cc2ccc3c(c2)OCO3)C(=O)Nc2ccccc2OC)CC1	none
O=C(NCc1ccccc1-n1cccn1)C1NCCc2[nH]cnc21 (stereo not drawn)	none
CN1CCCC1c1nc(C2CN(C(=O)c3cccn3C)C2)no1 (stereo not drawn)	none
Cc1cccc([S+](=O)([O-])N2CCC3(CC2)OCCN(c2cccnc2)C3=O)c1	none
CCC1=NS(=O)(=O)c2cc(NC(=O)C3CC3)ccc2N1CC(C)C	Pf Dd2 inh 4.47µM
O=C1c2[nH]nc(-c3ccccc3O)c2C(c2cccc(Cl)c2)N1Cc1cccnc1 (stereo not drawn)	none
OCCCn1cnc(-c2ccccc2)c1-c1ccc(-c2ccn[nH]2)o1	none
N#Cc1cc2c(=O)n3ccccc3nc2n(-c2nnc(SCc3ccccc3)s2)c1=O	none
COC[C@@H]1CN(Cc2ccc(Br)o2)C[C@H]1C(=O)NC1CC1	none
CCOc1ccc(-c2cn3c(n2)sc2cc(C(=O)NCCCN4CCCCCC4)ccc23)cc1	Pf Dd2 inh 2.2µM
Cc1ccc(C)c(N2CCN(C(=O)Cn3c(C)c4cnn(-c5ccccc5)c(=O)c4c3C)CC2)c1	none
Cc1nn(C)c(C)c1CCC(=O)NC1CCc2n[nH]c(=O)n2CC1 (stereo not drawn)	none
COc1cccc([S+](=O)([O-])N2CCC3(CC2)C(=NC2CCCC2)NC(=O)N3c2cc(F)cc(F)c2)c1	none
CC(=O)N1CCN(C(=O)c2cn(CCN)nn2)[C@H]2CS(=O)(=O)C[C@H]21	none
CCCN1C(=O)C(CC(=O)NC(C)CC)Sc2ncccc21 (stereo not drawn)	none
O=C(C1CC1)N(C1CCOCC1)C1CCN(S(=O)(=O)c2cc(F)cc(F)c2)CC1	none
Cc1cc(C)cc(NC(=O)Cn2c(=O)n(CC(=O)NCCc3ccccc3)c(=O)c3ccccc32)c1	none
CC(C)NC(=O)NC[C@H]1O[C@@H](CO)[C@@H](O)[C@H]1N1CCN(C)CC1	none
CC(C)CCN1CCC(O)(c2csc(CN3CCc4ccccc4C3)n2)CC1	Pf Dd2 inh 13µM
Cc1ccc(-c2cc(C(=O)NCCN3CCN(C)CC3)n(C)c2)cc1	none
Cc1ccc(NC(=O)CC2Nc3cc(C)c(C)cc3NC2=O)c(C)c1 (stereo not drawn)	Pf Dd2 inh 3.2µM
N#Cc1ccc(C(=O)N2Cc3[nH]cnc3C[C@H]2c2nc(-c3ccc4c(c3)OCO4)no2)cc1	Pf Dd2 inh 10µM
COc1cccc2c1NC(=O)CC2C(=O)N1CCc2c(nc[nH]c2=O)C1 (stereo not drawn)	none
CC(C)CN(CC(C)C)S(=O)(=O)c1ccc(C(=O)Nc2sc3c(c2C(N)=O)CCN(C(C)C)C3)cc1	none
O=C(c1ccc(F)cc1)N1CCOC[C@H](Oc2cnccn2)C1	none
O=C1c2ccccc2CN1C1CCN([S+](=O)([O-])c2ccccc2)CC1	none
Cc1c(C(=O)N2C[C@@H](C(=O)O)C[C@H](C(=O)NC3CC3)C2)sc2ccccc12	none
COc1ccc(OC)c(C2NC(=O)NC(C)=C2C(=O)Nc2ccc(F)cc2)c1 (stereo not drawn)	none
CCc1ccc(NC(=O)CN(c2ccc(C)cc2)S(=O)(=O)c2c(C)nn(C)c2C)cc1	none
C1CC(c2noc(C34CC5CC(CC(C5)C3)C4)n2)CO1 (stereo not drawn)	none
O=C(NCc1ccccc1)N1CC(Oc2ccc(-c3nc(-c4ccccc4)no3)cc2)C1	none
CN1CCN(C(=O)c2ccc3c(c2)N(Cc2ccc(C(F)(F)F)cc2)C(=O)c2ccccc2S3)CC1	Pf Dd2 inh 0.398µM
Cc1ccccc1-n1c(/C=C/c2ccccc2F)nc2ccccc2c1=O	Pf Dd2 inh 10µM
C[S+](=O)([O-])N1CC2(CCCCN2Cc2ccccn2)Cc2ccccc21 (stereo not drawn)	Pf Dd2 inh 8.91µM
COCc1ccc2c(c1)c(OC(C)(C)C(N)=O)nn2CCC(C)C	none
O=c1cc(-c2ccncc2)oc2c(-c3cccc4[nH]ccc34)nccc12	Pf Dd2 inh 10µM
CC(=O)N1Cc2ccccc2OC2(CCN([S+](C)(=O)[O-])CC2)C1	none
Cn1ncc(N2CCC(C(=O)NCc3ccc(OC(F)(F)F)cc3)C2)cc1=O (stereo not drawn)	none
Cn1cc(C2CCN(C(=O)c3c(Cl)cc(Cl)cc3Cl)CC2)c2ccccc21	Pf Dd2 inh 8.9µM
O=C(CCC1CCCN(Cc2cccn2-c2nccs2)C1)Nc1ccccc1F (stereo not drawn)	Pf Dd2 inh 7.08µM
COc1ccccc1CCN1CCCC(CN(C)C(=O)Nc2ccccc2)C1 (stereo not drawn)	Pf Dd2 inh 2.2µM
O=C(Cc1cccs1)N1CC2CC(C1)[C@H]1CCCC(=O)N1C2 (stereo partly drawn)	none
CN(C)[C@@H]1CN(Cc2cccc(C#N)c2)C[C@H]1CO	none
CN1CCN(c2nc3c(c(=O)[nH]2)CCN(Cc2cccc(Cl)c2)CC3)CC1	none
O=C(c1cn[nH]c1-c1ccc(F)cc1)N1CC2CC(C1)[C@H]1CCCC(=O)N1C2 (stereo partly drawn)	none
NC(=O)CCn1cc(CN(CCO)Cc2ccccc2F)c2ccccc21	Pf Dd2 inh 2.2µM
Cc1cc(-c2cccc(OCCn3ccnc3)c2)ccn1	none
